# Data published in PubChem BioAssay.
# Activity calls are given as the source filed them. Unless noted, no rule for the calls is given here.
# Assays:
# [1] = HepG2 liver cancer cell viability effects, profiling panel, resazurin fluorescence, 24 h, PK04 Diversity Set (AID 1172); conditions: higher = more signal; also: test concentration not given here
# [2] = basal S. cerevisiae growth modulation, no modifier, primary screen, OD600, strain BY4716, 24 h, basal condition (AID 1173); conditions: OD600, 24 h, higher = more signal, called active from +8 up or from −8 down
# [3] = MM1S myeloma cell viability, profiling panel, resazurin fluorescence, basal, 24 h, PK04 Diversity Set (AID 1174); conditions: higher = more signal, called active from +8 up or from −8 down;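 also: MM1S multiple myeloma cell line; test concentration not given here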
# [4] = target: Dihydroorotate dehydrogenase (quinone), mitochondrial (Plasmodium falciparum (isolate 3D7)) (UniProt Q08210); test: PfDHODH enzyme inhibitors, primary screen, biochemical, C-terminal His tag, absorbance 600 nm (AID 1175); conditions: DCIP absorbance 600 nm, higher = more signal, called active from +8 up or from −8 down;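 also: recombinant parasite enzyme with a five histidine tag at its C terminus; test concentration not given here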
# [5] = P. aeruginosa biofilm formation inhibitors, primary screen, strain PAO1, LB-PBS medium, absorbance 600 nm (AID 1176); also: test concentration not given here; conditions: P. aeruginosa PAO1 growth/biofilm, A600, 12 h; higher = more signal
# [6] = S. cerevisiae RM11-1a growth modifiers, primary screen, strain RM11-1a, OD600, basal, 24 h (AID 1177); conditions: OD600, 24 h, higher = more signal, called active from +8 up or from −8 down;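 also: cultures grown under basal conditions with no added stressor; test concentration not given here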
# [7] = E. coli acrAB mutant growth effects, primary screen, E. coli filamentation inducers, strain DRC39, OD650, 24 h (AID 1178); conditions: higher = more signal, called active from +8 up or from −8 down;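 also: growth measured as culture turbidity by optical density at 650 nm; test concentration not given here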
# [8] = E. coli acrAB mutant growth effects, primary screen, E. coli filamentation inducers, strain DRC39, OD650, 48 h (AID 1179);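 also: screen aims at cell division blockers that make cells filament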; conditions: E. coli DRC39 delta-acrAB growth, higher = more signal, called active from +8 up or from −8 down
# [9] = RPMI8226 myeloma cell viability, profiling panel, resazurin fluorescence, basal, 24 h, PK04 Diversity Set (AID 1180); conditions: higher = more signal;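 also: RPMI8826 multiple myeloma cell line at 5000 cells per well; test concentration not given here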
# [10] = target: E3 ubiquitin-protein ligase XIAP (Homo sapiens) (UniProt P98170); test: XIAP binders, primary screen, biophysical, small-molecule microarray, fluorescence 635 nm (AID 1181); conditions: small-molecule microarray binding, higher = more signal;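 also: score merges 667 nm emission and signal to noise over triplicate slides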
# E3 ubiquitin-protein ligase XIAP (Homo sapiens), sequence (P98170 whole entry, looked up): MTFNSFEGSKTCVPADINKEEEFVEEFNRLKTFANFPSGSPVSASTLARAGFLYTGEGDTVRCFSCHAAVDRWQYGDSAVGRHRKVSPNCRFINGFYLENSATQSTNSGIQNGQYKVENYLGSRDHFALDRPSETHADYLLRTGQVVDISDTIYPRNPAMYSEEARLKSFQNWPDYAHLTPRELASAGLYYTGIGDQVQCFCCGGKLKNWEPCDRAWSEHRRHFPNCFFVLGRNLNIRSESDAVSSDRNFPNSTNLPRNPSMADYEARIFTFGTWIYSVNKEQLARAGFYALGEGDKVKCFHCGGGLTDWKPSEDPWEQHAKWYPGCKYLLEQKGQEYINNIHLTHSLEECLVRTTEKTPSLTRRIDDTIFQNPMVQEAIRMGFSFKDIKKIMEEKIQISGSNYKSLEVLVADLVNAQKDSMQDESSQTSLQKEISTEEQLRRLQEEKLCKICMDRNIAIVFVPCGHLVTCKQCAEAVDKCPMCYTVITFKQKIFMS
# Dihydroorotate dehydrogenase (quinone), mitochondrial (Plasmodium falciparum (isolate 3D7)), sequence (Q08210 whole entry, looked up): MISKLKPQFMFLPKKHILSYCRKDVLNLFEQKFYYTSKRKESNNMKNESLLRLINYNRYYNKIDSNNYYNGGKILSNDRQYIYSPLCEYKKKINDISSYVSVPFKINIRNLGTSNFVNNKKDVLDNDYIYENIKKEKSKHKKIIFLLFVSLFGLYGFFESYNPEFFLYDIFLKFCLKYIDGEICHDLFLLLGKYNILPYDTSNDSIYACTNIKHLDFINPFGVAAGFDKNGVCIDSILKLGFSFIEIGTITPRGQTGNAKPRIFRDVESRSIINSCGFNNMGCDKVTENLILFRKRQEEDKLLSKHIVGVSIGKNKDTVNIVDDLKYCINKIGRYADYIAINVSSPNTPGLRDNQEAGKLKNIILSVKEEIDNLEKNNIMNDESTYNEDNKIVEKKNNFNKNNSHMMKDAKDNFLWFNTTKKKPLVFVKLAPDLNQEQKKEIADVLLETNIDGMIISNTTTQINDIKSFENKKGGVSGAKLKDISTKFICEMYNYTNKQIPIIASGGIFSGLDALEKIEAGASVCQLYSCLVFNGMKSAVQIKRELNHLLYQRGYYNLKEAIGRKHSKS
Compound,z-score [1],z-score [2],z-score [3],composite z-score [4],z-score [5],z-score [6],z-score [7],z-score [8],z-score [9],composite z-score [10]
CCCCCCc1nc(-c2ccc(OC)nc2)c(C)c2c1[Si](C(C)C)(C(C)C)OC2,0.167,-0.121 (inactive),1.86 (inactive),-3 (inactive),0.444 (inactive),-0.745 (inactive),0.746 (inactive),-0.0026 (inactive),0.781,0.128
CCOC(=O)C1=CCC(c2cccn2C(=O)OC(C)(C)C)N(S(=O)(=O)c2ccc(C)cc2)C1 (stereo not given),0.573,-0.902 (inactive),-0.926 (inactive),0.068 (inactive),-0.144 (inactive),0.824 (inactive),-0.484 (inactive),0.605 (inactive),-0.538,0.177
[N-]=[N+]=Nc1ccccc1C[C@@]1(C(=O)NCc2ccccc2)N=C(c2ccc(OCCCO)cc2)O[C@@H]1c1ccccc1,0.508,-0.0233 (inactive),-1.71 (inactive),0.889 (inactive),2.51 (inactive),1.17 (inactive),0.712 (inactive),-0.489 (inactive),-0.564,0.204
O=C1O[C@@H](c2ccccc2)[C@@H](c2ccccc2)N2[C@@H](c3ccccc3OCCO)[C@]3(C(=O)Nc4ccc(C#CC5(O)CCCCCC5)cc43)[C@@H](C(=O)N3CCCCCCC3)[C@H]12,-0.225,0.866 (inactive),-0.169 (inactive),-1.03 (inactive),1.33 (inactive),0.312 (inactive),-0.36 (inactive),-1.17 (inactive),-0.186,1.97
COc1ccc([Si](C)(C)[C@H]2[C@H](CC(=O)N(CCO)Cc3ccccc3)O[C@@]3(C(=O)N(Cc4cccc(N5CCCCC5=O)c4)c4ccccc43)[C@@H]2C)cc1,-0.415,-0.0548 (inactive),-2.35 (inactive),-1.02 (inactive),1.77 (inactive),1.45 (inactive),0.72 (inactive),0.832 (inactive),-3.16,-0.0559
CC(=O)NCCCC[C@@H]1NC(=O)[C@H]2C[C@@H](C(=O)O)[C@@H](c3cccc(OCCO)c3)N2C1=O,-0.7,-0.757 (inactive),0.441 (inactive),-0.969 (inactive),0.118 (inactive),-0.587 (inactive),-0.33 (inactive),0.0133 (inactive),-0.0778,-0.138
COCCOC(=O)N1C(=O)[C@@]2(c3cc(C#CC4=CCCCC4)ccc31)[C@H](C(=O)N1CCCCCCC1)[C@H]1C(=O)O[C@H](c3ccccc3)[C@H](c3ccccc3)N1[C@@H]2c1ccccc1OCCO,1.84,0.615 (inactive),0.209 (inactive),-0.434 (inactive),0.526 (inactive),0.511 (inactive),-0.294 (inactive),-1.14 (inactive),0.185,-0.0244
CC(CO)N1C(=O)[C@@H]2[C@H]3C(=O)OCC=C[C@H]3OC23C=CCN(c2ccc4ccccc4c2)C(=O)[C@@H]13 (stereo not given in full),0.984,-0.0392 (inactive),0.224 (inactive),0.0007 (inactive),-0.0432 (inactive),-0.405 (inactive),-0.398 (inactive),-0.534 (inactive),0.492,-0.138
CCN1C(=O)C2CC(=O)C3C(CN(S(=O)(=O)c4ccc(C)cc4)C3c3ccc(C)cc3)C2C1=O (stereo not given),-0.733,0.728 (inactive),-0.631 (inactive),0.551 (inactive),-0.144 (inactive),0.5 (inactive),-0.772 (inactive),0.346 (inactive),-0.627,-0.148
CCCCN1CC=CC23O[C@@H]4/C=C\CCCOC(=O)C4[C@H]2C(=O)N(CCCCCCO)[C@@H]3C1=O (stereo not given in full),0.646,-0.556 (inactive),1.21 (inactive),-1.97 (inactive),0.454 (inactive),-0.874 (inactive),0.564 (inactive),0.924 (inactive),0.983,-0.159
[N-]=[N+]=NCc1ccccc1C[C@@]1(C(N)=O)N=C(c2ccc(OCCCO)cc2)O[C@@H]1c1ccccc1N=[N+]=[N-],0.304,-1.35 (inactive),-1.32 (inactive),0.474 (inactive),2.28 (inactive),0.0193 (inactive),0.207 (inactive),-0.893 (inactive),-0.644,0.0871
CO[C@H]1O[C@H](CO)[C@@H](OC(=O)Nc2cccc(F)c2)[C@H](OC(=O)Nc2ccc3c(c2)OCO3)[C@@H]1OC(=O)Nc1ccc2c(c1)OCO2,-0.705,1.38 (inactive),-1 (inactive),0.368 (inactive),0.661 (inactive),1.82 (inactive),1.04 (inactive),0.761 (inactive),-0.931,0.0526
COc1ccc(C#Cc2ccc3c(c2)[C@]2(C(=O)N3)[C@H](c3ccccc3OCCO)N3[C@H](c4ccccc4)[C@H](c4ccccc4)OC(=O)[C@H]3[C@@H]2C(=O)NC[C@H](O)c2ccccc2)cc1,0.328,2.05 (inactive),-2.59 (inactive),-17.2 (active),1.08 (inactive),2.25 (inactive),0.158 (inactive),-0.438 (inactive),-3.95,0.0655
Cc1ccc(S[C@]2(C(=O)NC(C)C)CC(=O)N(Cc3ccccc3)[C@@H]2c2ccc(CO)cc2I)cc1,-0.885,-2.23 (inactive),-3.48 (inactive),-0.489 (inactive),0.003 (inactive),-0.101 (inactive),-0.0759 (inactive),0.494 (inactive),-2.8,0.301
COc1ccc(NN2C(C(O)c3ccccc3)C=CC3C(=O)N(C4CCCCC4)C(=O)C32)cc1 (stereo not given),-0.403,0.047 (inactive),-0.0925 (inactive),-0.638 (inactive),0.505 (inactive),1.5 (inactive),-0.0187 (inactive),0.0413 (inactive),0.0134,0.0348
C=CCC(OC(C)=O)[C@@H]1[C@@H](N(Cc2ccc(-c3ccccc3)cc2)C(=O)Cc2ccc(OC)cc2)c2cc(OCCCO)ccc2N1C(=O)Cc1ccc(OC)cc1 (stereo not given in full),-0.626,0.118 (inactive),-0.622 (inactive),-0.0632 (inactive),0.186 (inactive),-0.565 (inactive),-0.105 (inactive),-0.403 (inactive),-0.357,-0.185
CCCC[C@@H](O)C1=C(C)Cn2c(=O)n(-c3ccccc3)c(=O)n2[C@H]1CO,-0.256,-1.82 (inactive),-0.0268 (inactive),-1.06 (inactive),0.413 (inactive),-1.88 (inactive),0.514 (inactive),0.715 (inactive),-0.0486,-0.249
COc1ccc([Si](C)(C)[C@H]2[C@H](CCO)O[C@@]3(C(=O)N(Cc4ccccc4)c4ccc(NC(=O)[C@H](C)O)cc43)[C@@H]2C)cc1,-4.02,0.478 (inactive),-7.25 (inactive),1.18 (inactive),1.7 (inactive),4.58 (inactive),1.23 (inactive),0.723 (inactive),-5.45,0.0153
O=C1O[C@H](c2ccccc2)[C@H](c2ccccc2)N2[C@H]1[C@@H](C(=O)Nc1nc3ccccc3s1)[C@]1(C(=O)Nc3ccccc31)[C@H]2c1ccccc1OCCO,0.551,0.448 (inactive),-1.93 (inactive),0.386 (inactive),2.76 (inactive),2.72 (inactive),-0.0179 (inactive),-0.145 (inactive),-3.31,-0.128
O=C(CS)NCCCCCCNC(=O)[C@H]1C[C@H]2C(=O)NCC(=O)N2[C@H]1c1cccc(OCCO)c1,-0.39,-0.462 (inactive),-0.0674 (inactive),-0.59 (inactive),0.339 (inactive),0.0796 (inactive),0.469 (inactive),-0.814 (inactive),-0.348,0.0269
C=CCN1C(=O)[C@@]2(O[C@@H](CCO)[C@H]([Si](C)(C)c3ccc(OC)cc3)[C@H]2C)c2cc(N3CCCCC3=O)ccc21,-2.74,0.208 (inactive),-4.57 (inactive),-1.11 (inactive),0.568 (inactive),2.45 (inactive),1.16 (inactive),0.777 (inactive),-5.44,0.271
O=C1C2C=CC(C(O)C(c3ccccc3)c3ccccc3)N(Nc3ccccc3F)C2C(=O)N1c1ccccc1 (stereo not given),-0.353,-0.704 (inactive),-0.813 (inactive),1.68 (inactive),0.34 (inactive),1.52 (inactive),-0.872 (inactive),-0.82 (inactive),-1.32,0.0617
O=C1NC(=O)C2C1C=CC(C(O)C(O)CO)N2Nc1ccccn1 (stereo not given),-0.908,0.802 (inactive),-0.872 (inactive),-0.683 (inactive),1.11 (inactive),-0.645 (inactive),-0.0259 (inactive),0.61 (inactive),-0.885,-0.195
C=CC[C@]12N=C(c3ccc(OCCCO)cc3)O[C@H]1c1ccccc1N(CCC)C2=O,-0.151,-1.91 (inactive),-1.14 (inactive),-0.536 (inactive),1.24 (inactive),0.208 (inactive),0.181 (inactive),-0.464 (inactive),-0.65,0.0655
C=C[C@H](C)[C@@H](OC(=O)Nc1ccc(SC)cc1)c1ccc(OCCO)cc1,-1.01,-0.773 (inactive),-0.715 (inactive),0.918 (inactive),0.696 (inactive),1.08 (inactive),-1.55 (inactive),-1.71 (inactive),-0.894,-0.208
CC(C)N1C(=O)[C@@]2(Cc3ccccc31)c1ccccc1C(=O)N(Cc1ccccc1)[C@H]2c1ccc(CO)cc1,-0.147,2.07 (inactive),0.144 (inactive),-19.1 (active),0.338 (inactive),1.69 (inactive),0.367 (inactive),-0.665 (inactive),0.0769,-0.337
